# Results: PubChem BioAssay (NCATS)
# Records with an inconclusive call do not appear. Unmarked numbers belong to inactive results. Activity calls are given as the source filed them. Calls follow the shape of the dose curve; as a rule, active = well fitted inhibition curve with a large enough effect; inconclusive = small, poorly fitted or top-dose-only effect; inactive = flat fitted curve, though single readings scatter.
# System: W2
# Assay: qHTS profiling for inhibitors of Plasmodium falciparum proliferation (AID 504749); also: nearly all actives have a fitted effect of over 60% in size;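 as to activity, negative = inhibition: 0% = DMSO vehicle and full inhibition = artemisinin control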
# Settings: P. falciparum in erythrocytes, SYBR Green DNA, 72 h; series mostly up to 28.7 µM; activity, negative = inhibition: at the top concentration
# Description: NIH National Institute of Allergy and Infectious Diseases [NIAID] NIH Chemical Genomics Center [NCGC] MLPCN Grant: None Assay Provider: Xinzhuan Su, NIAID NCGC Assay Overview: Plasmodium falciparum is a virulent malarial parasite that kills 1-2 million people worldwide each year. Transmitted by mosquitoes, the sporozoite form of the parasite enters the blood stream to infect hepatocytes, where they become merozoites that infect red blood cells (erythrocytes). Within erythrocytes, merozoites begin a […] cycle of growth and division, after which the parasite is released to infect new red blood cells. Gametocytes, which form within erythrocytes as well, circulate in the bloodstream and are ingested by the mosquito, thereby completing the life cycle. To profile malarial isolates for differential chemical responses and to identify inhibitors of malarial growth, an assay that measures P. falciparum growth and replication within erythrocytes was employed. This assay uses a DNA binding fluorescent dye (SYBR Green) to detect parasite DNA following cell lysis. Because mature erythrocytes lack DNA, only Plasmodium-derived DNA is detected.
# NCGC Assay Protocol Summary: The SYBR Green viability assay was adapted from a method described previously (Plouffe et al., 2008). For screening 3 ul culture medium was dispensed into 1536 well black clear bottom plates (Aurora Biotechnologies) using a Multidrop Combi (Thermo Fisher Scientific Inc.), 23 nL compounds in DMSO were added by a pin tool (Kalypsys), and 5 ul of erythrocytes infected with P. falciparum (0.3% parasitemia, 2.5% hematocrit final concentration) were added. The plates were incubated at 37 C in a humidified incubator in 5% CO2 for 72 h, and 2 ul lysis buffer (20 mM Tris HCl, 10 mM EDTA, 0.16% saponin, 1.6% triton X, 10X SYBR Green I supplied as 10,000X […] by Invitrogen) was added to each well. The plates were mixed for 25 sec with gentle shaking and incubated overnight at room temperature in the dark. The following morning, fluorescence intensity at 485(14) nm excitation and 535(25) nm emission wavelengths was measured on an EnVision (Perkin Elmer) plate reader. Plate reads were normalized relative to the control inhibitor (0.29 uM artemisinin) and vehicle (DMSO) wells present on each plate and then corrected by an algorithm using vehicle-only control plates at the beginning and end of the compound plate stack.
# Potency is read from the fitted curve at half-maximal effect.
Compound,"activity, negative = inhibition",Potency
C[C@@H](C(=O)O)c1ccc(-c2ccccc2)c(F)c1,6.11% [at 12.8 µM],–
CC(C)C[C@@H](NC(=O)[C@H](Cc1ccccc1)NC(=O)c1cnccn1)B(O)O,–,0.0757 µM (active)
CN1CCN(CCC=C2c3ccccc3Sc3ccc(S(=O)(=O)N(C)C)cc32)CC1,–,6.01 µM (active)
COC(=O)[C@@H]1[C@@H]2C[C@H]3c4[nH]c5ccccc5c4CCN3C[C@@H]2CC[C@@H]1O,0.188%,–
O=C(CC1NCCC[C@H]1O)Cn1cnc2cc(Br)c(Cl)cc2c1=O (stereo not given in full),–,0.675 µM (active)
O=C1c2cccc3c2[C@@H](CCC3)CN1[C@@H]1CN2CCC1CC2,–,6.75 µM (active)
CC(=O)[C@H]1CC[C@H]2C3CC=C4C[C@@H](O)CC[C@]4(C)C3CC[C@]12C (stereo not given in full),-2.44%,–
C/C=C1\C2C=C(C)CC1(N)c1ccc(=O)[nH]c1C2 (stereo not given),3.62%,–
CCCCC(=O)N(Cc1ccc(-c2ccccc2-c2nn[nH]n2)cc1)C(C(=O)O)C(C)C (stereo not given),–,15.1 µM (active)
CC(C)(O)c1ccccc1CC[C@H](SCC1(CC(=O)O)CC1)c1cccc(/C=C/c2ccc3ccc(Cl)cc3n2)c1,-8.27%,–
